Results on eleven compounds are retold here after PubChem BioAssay.

A short description of experiment [1]: growth inhibition of DIPG glioma cells, dose response, cell-based, SU-DIPG-XIII, MIPE4.0, CellTiter-Glo, qHTS (AID 1347061; cut-off not given, nearly all actives have AC50 up to about 37 µM;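 also: cells exposed to compound for 48 hours before readout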). To be noted: SU-DIPG-XIII viability, CellTiter-Glo ATP luminescence. Background: ATP-based viability assays read luminescence as a measure of living cells.
Experiment [2] in a line: viability loss in pontine glioma line – cell-based, SU-DIPG-XXV, MIPE5.0, CellTiter-Glo, qHTS, dose response (AID 1347065; cut-off not given, nearly all actives have AC50 up to about 26 µM;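 also: cells exposed to compound for 48 hours before ATP readout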). Particulars: CellTiter-Glo ATP luminescence.
Experiment [3] can be described thus: modifiers of HSF1 nuclear foci, imaging, Selleck Cancer Library (AID 1347162; in the data active = plate-normalised HSF1 focus index below about 0.46). Particulars: human cells, at 10 µM; SSMD: measured here: HSF1 foci SSMD mean; cell count: measured here: cell number; plate-normalised HSF1 focus index: stronger effect = lower value.
Experiment [4] is described as follows: growth inhibition of DIPG glioma cells, dose response, cell-based, JHH-DIPG-1, MIPE4.0, CellTiter-Glo, qHTS (AID 1347062; cut-off not given, nearly all actives have AC50 up to about 27 µM). To be noted: JHH-DIPG-1 viability, CellTiter-Glo ATP luminescence.
A short description of experiment [5]: SU-DIPG-VI glioma cell viability, MIPE4.0 library, CellTiter-Glo luminescence, qHTS (AID 1347066).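 Also: cells exposed to compound for 48 hours before readout.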 Particulars: CellTiter-Glo ATP luminescence.
A short description of experiment [6]: sensitizers of A549 cells to miR-34 induction, primary screen, imaging, A549 dox-inducible miR-34, nuclei and caspase counts (AID 1347080;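 active = compounds whose cell count with miR-34 switched on is under 0.7 times the count with it off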). To be noted: A549 miR-34 inducible, Hoechst nuclei count, 48 h.
Experiment [7] in a line: survival rescue of mitochondrial mutant cells in low glucose, primary screen, MELAS cybrids, Rieske KO mouse fibroblasts, CellTiter-Glo (AID 1508586;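 active = mean z-score across replicates of 1.96 or higher in either the MELAS or the Rieske mutant cell line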;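 also: z relative to plate mean and SD of compound and empty wells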).
Experiment [8] is described as follows: growth inhibition of DIPG glioma cells, dose response, cell-based, SU-DIPG-IV, MIPE4.0, CellTiter-Glo, qHTS (AID 1347063).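 Also: compound exposure lasted 48 hours before the viability readout.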 To be noted: SU-DIPG-IV viability, CellTiter-Glo ATP luminescence.
Experiment [9] is described as follows: SU-DIPG-XXV glioma cell viability, MIPE5.0 library, qHTS (AID 1347068; cut-off not given, nearly all actives have IC50 up to about 30 µM). A general note: In qHTS, concentration-response curves come from the screen itself.
The nature of experiment [10]: JHH-DIPG-1 glioma cell viability, MIPE5.0 library, CellTiter-Glo luminescence, qHTS (AID 1347067; cut-off not given, nearly all actives have AC50 up to about 26 µM;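 also: cells exposed to compound for 48 hours before readout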). To be noted: JHH-DIPG-1 glioma viability, CellTiter-Glo ATP luminescence.
Experiment [11] can be described thus: growth inhibition of DIPG glioma cells, dose response, cell-based, SU-DIPG-XIII, MIPE5.0, CellTiter-Glo, qHTS (AID 1347064; cut-off not given, nearly all actives have AC50 up to about 23 µM). To be noted: SU-DIPG-XIII viability, CellTiter-Glo ATP luminescence.
Setting [12] is: stronger effect = lower value, cell number ratio, induced over uninduced.
Setting [13] is: measured here: relative caspase fold change +Dox/-Dox.
Setting [14] is: measured here: total cells with miR-34 induction, stronger effect = lower value.
Where [15] appears, read: measured here: total cells without miR-34 induction.
The mark [16] stands for this setting: MELAS cybrid survival, CellTiter-Glo 48 h, stronger effect = higher value.
[17] abbreviates: Rieske KO mouse fibroblast survival, CellTiter-Glo 72 h.

Values joined by “and” are separate entries in the source; they are usually repeats but may differ in a detail not shown here. Identical values can stand only once. Records with an inconclusive call do not appear. Active and inactive are the calls of the source. Unless noted, the limit is not given here; nearly all actives have AC50 up to about 30 µM.

Consider `N#Cc1ccc(NC(=O)Nc2ccccc2Br)c2n[nH]nc12`, for which, in experiment [1], the result was inactive. Besides, the call in experiment [2] was inactive. In experiment [3], the SSMD was -0.0129, the cell count worked out at 7440 and the plate-normalised HSF1 focus index was 1 (inactive).
With `CC(C)CN(C[C@@H](O)[C@H](Cc1ccccc1)NC(=O)O[C@H]1CCOC1)S(=O)(=O)c1ccc(N)cc1`, the compound was classed as inactive in [1], in experiment [4] and in experiment [5]. The fold change in experiment [6] (setting [12]) is 0.871 (inactive); in experiment [6] (setting [13]), 1.32. Besides, the values for the cell count in experiment [6] (setting [14]) and in [6] (setting [15]) were 8920 and 10200, respectively. The z-score was -0.00484 (inactive) in [7] (setting [16]) and -0.0373 in experiment [7] (setting [17]).
For the compound `O=c1cc(-c2ccc(O)c(O)c2)oc2cc(O)cc(O)c12`, the compound was called inactive in experiment [1], in [8] and in experiment [5]. Besides, the fold change is 0.817 (inactive) and 1 (inactive) and 0.947 (inactive) in experiment [6] (setting [12]); 1.18 and 0.969 and 1.11 in experiment [6] (setting [13]). The cell count in experiment [6] (setting [14]) was 7040 and 6030 and 8740; in experiment [6] (setting [15]), 8620 and 6020 and 9220. The z-score was -0.397 (inactive) and 1.32 (inactive) in experiment [7] (setting [16]); -0.97 and -0.213 in [7] (setting [17]).
As for `Cc1coc2c1C(=O)C(=O)c1c-2ccc2c(C)cccc12`, the compound was classed as inactive in experiment [1] and in experiment [4]. Besides, the results for the fold change in experiment [6] (setting [12]) and in [6] (setting [13]) were 0.847 (inactive) and 1.93, respectively. Further, the cell count in [6] (setting [14]) came to 7470; in [6] (setting [15]) it was 8830. Also, the values for the z-score in experiment [7] (setting [16]) and in experiment [7] (setting [17]) were -0.324 (inactive) and -1, respectively.
As for `O=C(C1CC1)N1CC[C@@H](Cn2c(-c3ccc(-c4ccc5occc5c4)cc3)nc3cnccc32)C1`, the compound was called inactive in experiment [1], in [5] and in experiment [9]. The AC50 in experiment [2] was 18.6 µM (active).
With `CC(O)(C#Cc1ccc2c(c1)N(c1nc(N)ncc1Cl)CC2)c1nccs1` (configuration not stated), the AC50 was 16.6 µM (active) in experiment [1], 16.6 µM (active) in [8], 13.2 µM (active) in experiment [2] and 18.6 µM (active) in experiment [10]. Besides, the compound was classed as inactive in [5].
Regarding `CCOC(=O)N1c2ccc(C(F)(F)F)cc2[C@@H](N(Cc2cc(C(F)(F)F)cc(C(F)(F)F)c2)C(=O)OC)C[C@H]1CC`, the outcome in experiment [1], in experiment [11], in [5], in experiment [10] and in [9] was inactive.
Turning to `CCOC(=O)C1=C(C)NC2=C(C(=O)CC(C)(C)C2)C1c1ccc(-c2ccccc2)cc1` (configuration not stated), the result in experiment [1] and in experiment [9] was inactive. The AC50 in experiment [8] is 14.8 µM (active); in experiment [2] it was 23.5 µM (active).
`O=c1c2ccccc2nc2n1CCc1c-2[nH]c2ccccc12`: the outcome in experiment [1], in experiment [4] and in [5] was inactive. For the same compound, the fold change in [6] (setting [12]) was 0.916 (inactive) and 0.956 (inactive); in experiment [6] (setting [13]), 0.977 and 0.922. Moreover, the cell count is 6410 and 7870 in experiment [6] (setting [14]); 6990 and 8230 in experiment [6] (setting [15]). Further, the z-score is -0.312 (inactive) in [7] (setting [16]) and 0.166 in experiment [7] (setting [17]).
With `Cc1c(NC(=O)c2ccc(C(C)(C)C)cc2)cccc1-c1cn(C)c(=O)c(Nc2ccc(C(=O)N3CCOCC3)cc2)n1`, the compound was called inactive in experiment [1], in experiment [5] and in experiment [9]. Further, the AC50 in [8] was 10.5 µM (active). Moreover, the fold change in [6] (setting [12]) is 1.11 (inactive); in experiment [6] (setting [13]) it was 0.695. The cell count in experiment [6] (setting [14]) was 5460; in experiment [6] (setting [15]), 4900. For the same compound, the z-score in experiment [7] (setting [16]) was -0.54 (inactive); in experiment [7] (setting [17]), -0.156.
`CC(C)C[C@H](NC(=O)c1cc2ccccc2s1)C(=O)N1CCN(C(=O)[C@H](CO)NS(=O)(=O)c2ccc(Cl)cc2Cl)CC1`: the outcome in experiment [4] was inactive. For the same compound, the figures for the AC50 in experiment [8], in experiment [2] and in experiment [5] were 20.9 µM (active), 20.9 µM (active) and 23.5 µM (active), respectively.

By AC50 is commonly meant the concentration at which the activity in the assay is half-maximal.
